The record followed here is PubChem BioAssay AID602245 (The Scripps Research Institute Molecular Screening Center, 2012).

This assay in a line: RTF inhibitors shifting pCa50 of muscle force – permeabilized porcine cardiac fibers, force transducer, powder samples, mechanism study for cardiac RTF inhibitor project, late-stage follow-up (AID 602245). The following applies: pig permeabilized cardiac fiber tension, pCa50 shift, at 10 µM; delta pCa50: measured here: shift in calcium sensitivity, stronger effect = lower value; fold change of Ca2+ KD: stronger effect = higher value; maximal force change: measured here: effect on maximal fiber force.

Activity calls are given as the source filed them.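 Rule for the calls: active = compound that raised the calcium level needed for half-maximal fiber tension by more than 10% versus solvent alone; inactive = the rest.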

With `NCCCCCCNS(=O)(=O)c1cccc2c(Cl)cccc12`, the delta pCa50 was -0.116, the fold change of Ca2+ KD was 1.31 (active) and the maximal force change was -4.5%.
